Measured values published in PubChem BioAssay AID1159580 (chemical genetic matrix, 2015).
Among all 5,500 compounds or so, about 2,000 (36%) were called active. Roughly 18% stayed inconclusive and do not appear here. Rule as the data show it: active = normalized growth mostly below about 0.91 (no sharp cut-off); inconclusive = no clear call, values can overlap the other calls; inactive = mostly above about 0.92. The list shows a part of the results.

Assay: chemical genetic growth profiling, strain panel (AID 1159580);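 also: tested at 20 µM; growth read once vehicle control cultures reached saturation at 30 °C; 1 = growth at the plate median or of vehicle wells; lower values mean less growth of the strain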
Conditions: S. cerevisiae deletion strains, growth OD
[1] = locus YHR030C, strain SLT2, hits give low values

Measured: normalized growth

Cc1nn(-c2ccccc2)nc1C(=O)NC(=O)N1CCCC1
inactive: locus YAL013W, strain DEP1, hits give low values 0.992 | locus YBR229C, strain ROT2, hits give low values 0.983 | locus YDL101C, strain DUN1, hits give low values 0.949 | locus YDL134C, strain PPH21, hits give low values 1.01 | locus YDR150W, strain NUM1, hits give low values 0.871 | locus YEL061C, strain CIN8, hits give low values 1.02 | locus YGR078C, strain PAC10, hits give low values 0.964 | [1] 0.94 | locus YHR087W, strain rtc3, hits give low values 1.03 | locus YJR043C, strain POL32, hits give low values 0.977 | locus YJR075W, strain HOC1, hits give low values 0.995 | locus YLR039C, strain RIC1, hits give low values 0.998 | locus YLR058C, strain SHM2 (second series), hits give low values 0.997 | locus YLR085C, strain ARP6, hits give low values 1.02 | locus YLR262C, strain YPT6, hits give low values 1.02 | locus YML094W, strain GIM5, hits give low values 1.02 | locus YMR219W, strain ESC1, hits give low values 0.997 | locus YMR263W, strain SAP30, hits give low values 0.987 | locus YMR307W, strain GAS1, hits give low values 0.927 | locus YNL128W, strain TEP1, hits give low values 0.991 | locus YNL153C, strain GIM3, hits give low values 0.986 | locus YNL298W, strain CLA4 (second series), hits give low values 1.01 | locus YNL322C, strain KRE1, hits give low values 0.995 | locus YNR030W, strain Alg12, hits give low values 1 | locus YOL006C, strain TOP1, hits give low values 0.955 | locus YPL055C, strain LGE1, hits give low values 1 | locus YPL241C, strain CIN2, hits give low values 0.965 | locus YPR135W, strain CTF4, hits give low values 0.949

Cc1cc(OC(=O)N2CCCCC2)c(C(C)C)cc1[N+](C)(C)C
inactive: locus YAL021C, strain ccr4, hits give low values 0.994 | locus YAL026C, strain drs2, hits give low values 1.03 | locus YAL030W, strain snc1, hits give low values 1.01 | locus YBL061C, strain skt5, hits give low values 1.01 | locus YBR009C, strain hhf1, hits give low values 0.992 | locus YBR023C, strain chs3, hits give low values 1.01 | locus YBR171W, strain sec66, hits give low values 1.01 | locus YBR231C, strain swc5, hits give low values 1.02 | locus YBR279W, strain paf1, hits give low values 1.01 | locus YCL011C, strain gbp2, hits give low values 0.998 | locus YCL016C, strain dcc1, hits give low values 0.987 | locus YCL069W, strain vba3, hits give low values 1 | locus YCR088W, strain abp1, hits give low values 1.01 | locus YDL005C, strain med2, hits give low values 1.02 | locus YDL040C, strain nat1, hits give low values 1.01 | locus YDR001C, strain nth1, hits give low values 1.01 | locus YDR069C, strain doa4, hits give low values 1.03 | locus YDR137W, strain rgp1, hits give low values 1.03 | locus YDR159W, strain sac3, hits give low values 1.06 | locus YDR195W, strain ref2 0.997 | locus YDR297W, strain sur2, hits give low values 1.01 | locus YDR334W, strain swr1, hits give low values 1 | locus YDR335W, strain msn5, hits give low values 1.01 | locus YDR392W, strain spt3, hits give low values 0.995 | locus YEL003W, strain gim4, hits give low values 1.01 | locus YEL037C, strain rad23, hits give low values 1 | locus YEL061C, strain CIN8 (second series), hits give low values 1.01 | locus YER015W, strain faa2, hits give low values 1 | locus YER016W, strain bim1, hits give low values 1.01 | locus YER111C, strain swi4, hits give low values 1.01 | locus YER155C, strain BEM2 (second series), hits give low values 0.998 | locus YFR010W, strain ubp6, hits give low values 1.02 | locus YGL167C, strain pmr1, hits give low values 1.01 | locus YGL173C, strain kem1, hits give low values 1.02 | locus YGL227W, strain vid30, hits give low values 0.999 | locus YGL240W, strain doc1, hits give low values 1.02 | locus YGL253W, strain hxk2, hits give low values 1.01 | locus YHR013C, strain ard1, hits give low values 0.995 | locus YHR027C, strain rpn1, hits give low values 1.01 | [1] 1 | locus YHR079C, strain IRE1, hits give low values 1.01 | locus YHR142W, strain chs7, hits give low values 0.986 | locus YJL092W, strain hpr5, hits give low values 1.01 | locus YJL095W, strain BCK1 (second series), hits give low values 1 | locus YJL095W, strain BCK1, hits give low values 1.01 | locus YJL115W, strain asf1, hits give low values 1.02 | locus YJL129C, strain trk1, hits give low values 1.03 | locus YJL154C, strain vps35, hits give low values 1.01 | locus YJL164C, strain tpk1, hits give low values 1 | locus YJL166W, strain qcr8, hits give low values 1.05 | locus YJR066W, strain TOR1, hits give low values 0.911 | locus YKL160W, strain elf1, hits give low values 0.988 | locus YKR026C, strain gcn3, hits give low values 1 | locus YKR091W, strain srl3, hits give low values 1 | locus YLL001W, strain dnm1, hits give low values 1 | locus YLL026W, hits give low values 1.03 | locus YLL041C, strain sdh2, hits give low values 1.03 | locus YLR027C, strain aat2, hits give low values 1.01 | locus YLR113W, strain HOG1, hits give low values 1 | locus YLR221C, strain rsa3, hits give low values 1.01 | locus YLR258W, strain gsy2, hits give low values 0.987 | locus YLR262C, strain YPT6 (second series), hits give low values 1.03 | locus YLR320W, strain mms22, hits give low values 1.02 | locus YLR342W, strain FKS1, hits give low values 1.01 | locus YLR357W, strain rsc2, hits give low values 1.06 | locus YLR370C, strain arc18, hits give low values 0.989 | locus YLR384C, strain iki3, hits give low values 0.999 | locus YML120C, strain ndi1, hits give low values 1 | locus YMR058W, strain fet3, hits give low values 1.02 | locus YMR125W, strain sto1, hits give low values 1.01 | locus YMR129W, hits give low values 1.01 | locus YMR205C, strain PFK2, hits give low values 1.02 | locus YMR231W, strain pep5, hits give low values 1.01 | locus YNL071W, strain lat1, hits give low values 1.01 | locus YNL183C, strain NPR1, hits give low values 0.949 | locus YNL209W, strain ssb2, hits give low values 1 | locus YNL248C, strain rpa49, hits give low values 1.02 | locus YNL322C, strain KRE1 (second series), hits give low values 1 | locus YNR049C, strain mso1, hits give low values 1.01 | locus YOR001W, strain rrp6, hits give low values 1.04 | locus YOR070C, strain gyp1, hits give low values 1 | locus YOR080W, strain dia2, hits give low values 1.01 | locus YOR083W, strain WHI5, hits give low values 0.975 | locus YOR106W, strain vam3, hits give low values 0.99 | locus YOR231W, strain MKK1, hits give low values 0.999 | locus YOR265W, strain rbl2, hits give low values 0.98 | locus YOR270C, strain vph1, hits give low values 1.08 | locus YOR290C, strain snf2, hits give low values 0.988 | locus YPL051W, strain arl3, hits give low values 1.01 | locus YPL078C, strain atp4, hits give low values 0.99 | locus YPL106C, strain sse1, hits give low values 1.01 | locus YPL240C, strain hsp82, hits give low values 1.01 | locus YPL256C, strain CLN2, hits give low values 0.978
